The values that follow come from PubChem BioAssay AID1345085 (National Center for Advancing Translational Sciences (NCATS), 2018).

The structures appear in SMILES notation. Inconclusive results are not listed. Values without a mark were called inactive. The source made the active and inactive calls. Calls follow the shape of the dose curve; as a rule, active = well fitted cell-killing curve with a large enough effect; inconclusive = small, poorly fitted or top-dose-only effect, or effect the other way; inactive = no such curve, though single readings can be large or run the other way.
% is scaled to controls: 0 for no effect and ±100 for the full control effect; potency is read from the fitted curve at half-maximal effect.

The test system of the assay is SKOV3. Description: Confirmatory qHTS for gynecologic anti-cancer compounds from libraries of approved drugs and bioactive compounds. Also: nearly all actives have a fitted effect of over 55% in size. The conditions noted are these: gynecologic cancer cell panel viability, ATPlite luminescence, 48 h; series mostly up to 57.6 µM; activity change, negative = viability loss: at the top concentration. An outline of the steps:
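IC50 values derive from an ATPlite ATP-content luminescence assay following 48 h treatment at 37 C. Each compound ran as an 11-concentration, threefold series (57.5 uM to 0.977 nM); HEK 293T served as control line for selectivity index.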
In general terms: qHTS replaces the single test concentration by a dilution series.
Take `O=C(CCCCCCC(=O)Nc1ccccc1)NO`: the Potency is 1.37 µM (active). Take `O=C(O)c1ccc(Nc2ncc3c(n2)-c2ccc(Cl)cc2C(c2c(F)cccc2F)=NC3)cc1`: the “activity change, negative = viability loss” value was -12.6%. With `CN(C)C(CCOc1cccc2ccccc12)c1ccccc1` (stereo not given), the “activity change, negative = viability loss” value is -1.7%. As for `O=C(CCCCCCNC(=O)c1cnc(N(c2ccccc2)c2ccccc2)nc1)NO`, the Potency was 12.2 µM (active). Regarding `CC(Oc1ccc2[nH]nc(/C=C/c3cnn(CCO)c3)c2c1)c1c(Cl)cncc1Cl` (stereo not given), the Potency is 3.06 µM (active).
